“And” between values parts separate entries of the source, which are not always exact repeats. Equal entries are not always repeated. The panel holds about 83,000 compounds, 20% with a hit somewhere; the sample as a whole holds those more often.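 Step 1: grow cells in 96-well plates. Step 2: add test compound at a single concentration. Step 3: incubate 48 h. Step 4: record percent growth.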 Unmarked numbers belong to inactive results. The source made the active and inactive calls. The calls were made as follows: active = growth percent below 10; inactive = the rest.

We go through 39 compounds from PubChem BioAssay (NCI).

The subject of this assay is MDA-MB-468 breast. Description: NCI-60 one-dose screen, 48 h (100 = growth as untreated, 0 = no growth, -100 = all killed). To be noted: 10 µM unless noted.
Take `CC(=O)Nc1ccc2c(c1)C(N1CC3CCC(CC3)C1)c1ccccc1-2` (centres undefined): the growth was 94%.

In the case of `CCCCN(CCCC)c1cc(C(=O)CCCCCN)c2ccccc2n1`, the growth is 84.5%. With `Cc1ccc(O)c(C(=O)O)c1` the figure was 106%; with `NC1=NN=C2N(N)C(=O)c3cnn(-c4ccccc4)c3N2c2nc(-c3ccccc3)cc(-c3ccccc3)c21`, 110%. With `CC[N+](CC)(CC(=O)Nc1c(C)cccc1C)Cc1ccccc1` the figure was 63.8%; with `COc1ccc(C(=O)N2N=C(c3ccc(F)cc3)CC2c2cn(-c3ccccc3)nc2-c2ccccc2)cc1` (centres undefined), 60.8%. With `Cc1[nH]c(C(=O)Nc2ccccc2OCc2cccc(C(=O)NC3CCNC3)c2)c(Cl)c1Cl` (centres undefined) the figure was 22%; with `O=S(=O)(CCN1CCOCC1)Nc1cncc(-c2ccc3ncnc(Nc4ccc(F)c(Cl)c4)c3c2)c1`, -23.1% (active); with `Nc1nc(Nc2ccccc2SSc2ccccc2Nc2nc(N)nc(-c3ccc(C(F)(F)F)cc3)n2)nc(-c2ccc(C(F)(F)F)cc2)n1`, 132%.

As for `C/C(Nc1ccc(Cl)c(Cl)c1)=C1\CCOC1=O`, the growth is 70.5%.

In the case of `COc1cccc(C2C3=C(COC3=O)N(CCO)c3cc4c(cc32)OCO4)c1` (centres undefined), the growth was -36.3% (active). Take `O=S(=O)(NCC[C@@H]1C[C@H]1c1ccc2ccccc2c1)c1ccc(C(F)(F)F)cc1`: the growth is 72.3%. With `Clc1ccc(/C=N\N2CCCCCC2)cc1` the figure was 106% and 122%; with `O=C(CCCCCCN1CC(=O)N2[C@@H](C3CCCCC3)c3[nH]c4ccccc4c3C[C@H]2C1=O)NO`, 64.3%. Next, `O=C1c2ccccc2C(=O)c2c(O)c(Cl)cc(O)c21`: -15.7% (active); `COc1ccc(NC(=O)/C(=C/N2C(=O)/C(=C/c3ccc(OC)c(OC)c3)NC2=S)C(C)=O)cc1`: 40.1%; `CC(=O)OCC(COC(C)=O)(COC(C)=O)COC(C)=O`: 102%. Next, `Nc1nc(=S)c2ncn(C3OC(COP(=O)(O)O)C(O)C3O)c2[nH]1` (centres undefined): 4.34% (active); `O=C1CCc2c(sc3[nH]c(=S)n(-c4ccc(OC(F)(F)F)cc4)c(=O)c23)C1`: -4.6% (active). On to `C[C@@H]1CCC[C@H]1CC(N)C(=O)O` (some centres undefined), for which the growth was 92.8%. Next, `COc1cnc2c(c1)C(=O)c1c-2n(CCCNC2=NCCS2)c(=O)c2cc(F)ccc12`: -17.6% (active); `c1cncc(-c2csc(-c3c[nH]c4ccccc34)n2)c1`: 99.1%.

On to `CC(C)N(Cc1ccc(CN(C(=O)CCl)C(C)C)cc1)C(=O)CCl`, for which the growth is 15.4%.

For the compound `C=C[C@H]1CCC/C=C/[C@@H]2C[C@H](O)C[C@H]2[C@H](O)/C=C/C(=O)O1`, the growth was -42.7% (active). Take `COc1cc(Nc2nc(N[C@H]3CCCC[C@@H]3N)nc3cc[nH]c(=O)c23)cc(OC)c1`: the growth was -24.5% (active).

Regarding `N#Cc1c(-c2ccccc2)cc(-c2c[nH]c3ccccc23)nc1-c1c[nH]c2ccccc12`, the growth was 93%. Next, `Cc1nc(Nc2cccnc2)sc1C(=O)/C=C/c1ccc(F)cc1`: 26.7%; `O=S(=O)(Nc1ccc(I)cc1F)c1ccc(-c2cnc(C3CC3)o2)cc1`: -9.07% (active). `Cc1n(Cc2ccc3ccccc3n2)cc[n+]1Cc1ccc2ccccc2n1`: the growth is 8.07% (active). With `O=C(N=Nc1c(O)[nH]c2ccccc12)Nc1ccc(F)cc1` the figure was 103%; with `COc1cc(C(=O)c2cc(C(C)=O)c3cccc(C)n23)cc(OC)c1OC`, 15.4%.

With `C=C(C)[C@@H]1CC[C@]2(C(=O)NNC(=O)c3cccnc3)CC[C@]3(C)[C@H](CC[C@@H]4[C@@]5(C)CCCNC(C)(C)[C@@H]5CC[C@]43C)[C@@H]12`, the growth was 79.8%. Next, `CCOC(=O)c1[nH]c(-c2ccc(Cl)cc2)cc1-c1cccnc1`: -1.1% (active); `Cn1cc(-c2noc(C(=O)c3cn(C)c4ncc(Br)cc34)n2)c2ccccc21`: 111%.

For the compound `Oc1c(Cl)c2ccccc2c2ccccc12`, the growth is 112%. With `O=S(=O)(NCCCNc1nccc(-c2[nH]c(-c3ccccc3)nc2-c2ccc(Cl)c(O)c2)n1)c1cccc2ccccc12` the figure was 36.7%; with `c1ccc(-n2nnnc2-c2cccc3ccccc23)cc1`, -22.5% (active); with `COc1c(C(=O)/C=C/c2ccc(C)o2)c(O)cc2occc12`, 30.7%.

Regarding `CC/C=C\C/C=C\C[C@H](O)C/C=C1/C(=O)C=C[C@@H]1C/C=C\CCCC(=O)O`, the growth is 23.5%.
